Each structure is given as a SMILES string. Records with an inconclusive call do not appear. Values without a mark were called inactive. Active and inactive are the calls of the source. The call rests on the fitted dose curve; in most records, active means well fitted activation curve with a large enough effect; inconclusive means small, poorly fitted or top-dose-only effect; inactive means flat fitted curve, though single readings scatter.

This assay in a line: Cellular Toxicity (caspase-3) Hek293 (AID 664).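 Further: cells exposed to compound for 16 h at 37 °C before readout.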 The following applies: HEK293 caspase-3 activation, DMSO = 0%, 100 µM tamoxifen = 100%; at 92.2 µM (top of the series). The text has this: NIH Chemical Genomics Center [NCGC]
NIH Molecular Libraries Screening Centers Network [MLSCN]
National Institutes of Environmental Health Sciences [NIEHS]
National Toxicology Program [NTP]
We have developed a 1536-well cell-based assay for quantitative high throughput screening (qHTS) against a number of cell lines to determine in vitro caspase 3/7 of small molecules. This particular assay uses the Hek 293 cell line which is derived from human embryonic kidney cells.
NCGC Assay Protocol Summary:
The Caspase-Glo 3/7 assay (Promega) is a homogeneous method to measure caspase-3 and caspase-7 activities in cultured cells. The quantitation of caspase 3/7 activity is based on the cleavage of a peptide-aminoluciferin substrate. After caspase cleaves the substrate the free aminoluciferin is liberated and serves as the substrate of luciferase, which generates the light. The luminescent signal is proportional to amount of caspase 3/7 activity present.
Using the Caspase-Glo 3/7 assay, the amount of caspase 3/7 activity was measured in the Hek 293 cell line with complete culture medium following compound treatment for 16 hours. The assay was performed in opaque white 1536-well plates. In the screen, tamoxifen and doxorubicin were used as positive controls. Library compounds were measured for their ability to cause the activation of caspase 3/7 in the cell line, as reflected by an increase in luminescence signal, in a concentration-dependent manner. Data were normalized to the controls for basal activity (DMSO only) and 100% stimulation (100 uM tamoxifen). AC50 values were determined from concentration-response data modeled with the standard Hill equation.
qHTS protocol for caspase 3/7 assay in Hek 293 cells
[Step] [Parameter] [Value] [Description]
2. Time; 5 hr; 37 °C incubation
4. Controls; 23 nL; Tamoxifen 0.23 uM to 100 uM & Doxorubicin 7.0 pM to 100 uM
5. Time; 16 hr; 37 °C incubation
6. Reagent; 5 uL; Caspase-Glo 3/7 reagent
7. Time; 20 min; Room Temperature
8. Detection; Luminescence; Viewlux plate reader
Keywords: caspase 3/7, apoptosis, Hek 293 cell line, luminescence, NTPHTS, NTPHTS_NCGC, NIEHS, EPA, DSSTox, MLSMR, MLSCN, NIH Roadmap, qHTS, NCGC
For the molecule `CC[C@H](C)C(=O)O[C@H]1C[C@@H](C)C=C2C=C[C@H](C)[C@H](CC[C@@H]3C[C@@H](O)CC(=O)O3)[C@H]21`, the caspase-3 activation was -1.73%.

Consider `NC(N)=NC(N)=NCCc1ccccc1`, for which the caspase-3 activation is -0.745%.

As to `Cc1noc(NS(=O)(=O)c2ccc(N)cc2)c1C`, the caspase-3 activation is -1.11%.

For `Cc1ncc([N+](=O)[O-])n1CCO`, the caspase-3 activation was -0.402%.

Consider `C[C@]12C=CC(=O)C=C1CC[C@@H]1[C@@H]2C(=O)C[C@@]2(C)[C@H]1CC[C@]2(O)C(=O)CO`, for which the caspase-3 activation is -0.65%.

For the molecule `COc1ccc2cc3[n+](cc2c1OC)CCc1cc2c(cc1-3)OCO2`, the caspase-3 activation is 4.12%.

For `CC1=NN(c2ccccc2)C(=O)C1`, the caspase-3 activation is 1.55%.

Regarding `CC(=O)[C@H]1CC[C@H]2[C@@H]3CCC4=CC(=O)CC[C@]4(C)[C@H]3CC[C@]12C`, the caspase-3 activation was 154% (active).

On to `Cc1ccnc2c1NC(=O)c1cccnc1N2C1CC1`, for which the caspase-3 activation was -0.521%.

As to `Cc1cc(NS(=O)(=O)c2ccc(N)cc2)no1`, the caspase-3 activation was 1.7%.

Turning to `O=C(N[C@H](CO)[C@H](O)c1ccc([N+](=O)[O-])cc1)C(Cl)Cl`, the caspase-3 activation is 1.63%.

Turning to `N=C(N)c1ccc(OCCCCCOc2ccc(C(=N)N)cc2)cc1`, the caspase-3 activation is 3%.

Consider `Cc1nnc(NS(=O)(=O)c2ccc(N)cc2)s1`, for which the caspase-3 activation is -0.508%.

For `NNC(=O)c1ccncc1`, the caspase-3 activation was 0.113%.

As for `CC(=O)Oc1ccccc1C(=O)Nc1ncc([N+](=O)[O-])s1`, the caspase-3 activation was -8.75%.

As for `O=C(O)c1cc(=O)[nH]c(=O)[nH]1`, the caspase-3 activation is -0.467%.

For `CCc1cc(C(N)=S)ccn1`, the caspase-3 activation was -3.96%.
